Data reported in PubChem BioAssay AID1903 (Southern Research Specialized Biocontainment Screening …, 2009).
Values joined by “and” are separate entries in the source; they are usually repeats but may differ in a detail not shown here. Equal entries are not always repeated. Screen size: about 310,000 compounds; about 1,200 (0.39%) were called active. No rule for the calls is given here. Only a sample is shown. Entries with a potency or affinity are not part of this list.

target: Large T antigen (Simian virus 40) (UniProt P03070); experiment: TAg ATPase/helicase activity blockers – biochemical (AID 1903); conditions: SV40 large T antigen ATPase/helicase inhibition assay; at 20 µM; hits give high values
Sequence (P03070 whole entry, looked up): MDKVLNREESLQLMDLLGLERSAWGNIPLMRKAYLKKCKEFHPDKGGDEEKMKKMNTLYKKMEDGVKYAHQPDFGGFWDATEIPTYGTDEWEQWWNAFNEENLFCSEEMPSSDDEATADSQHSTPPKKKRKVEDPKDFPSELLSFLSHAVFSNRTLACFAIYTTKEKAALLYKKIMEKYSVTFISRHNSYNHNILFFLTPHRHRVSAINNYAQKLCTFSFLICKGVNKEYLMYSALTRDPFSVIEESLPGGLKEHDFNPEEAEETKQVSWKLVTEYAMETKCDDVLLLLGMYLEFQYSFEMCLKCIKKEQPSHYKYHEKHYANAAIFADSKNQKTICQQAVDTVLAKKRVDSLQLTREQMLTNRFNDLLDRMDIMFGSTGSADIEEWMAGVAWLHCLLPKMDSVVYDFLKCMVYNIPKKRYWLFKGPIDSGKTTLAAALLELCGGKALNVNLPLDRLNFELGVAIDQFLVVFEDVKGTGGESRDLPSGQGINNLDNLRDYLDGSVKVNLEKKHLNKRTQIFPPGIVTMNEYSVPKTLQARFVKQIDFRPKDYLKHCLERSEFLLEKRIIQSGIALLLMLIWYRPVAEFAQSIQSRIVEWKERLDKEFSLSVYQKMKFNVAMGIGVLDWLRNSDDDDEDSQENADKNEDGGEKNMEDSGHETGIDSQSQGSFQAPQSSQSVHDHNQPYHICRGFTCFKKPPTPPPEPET

inhibition, inactive:
Nc1ccc(C(=O)O)cc1 4.17% and 15.4% and 26%, O=C(O)c1ccc(C(=O)C(=O)c2ccccc2)cc1 13.3%, Cc1cc(NC(=O)CCC(=O)N(Cc2ccccc2)C(C(=O)NC2CCCC2)c2ccco2)no1 (stereo not drawn) 10.2%, O=C(CS(=O)CC(=O)Nc1ccccc1-c1ccccc1)Nc1ccc(F)cc1 (stereo not drawn) 6.05%, Cc1ccc(Cn2c(=O)c3ccccc3n3c(CCC(=O)NCCN4CCOCC4)nnc23)cc1 3.95%, COc1cc(/C=C(\C#N)c2ccccn2)ccc1OCc1ccc(Cl)cc1 12.1%, Cn1c(/C(C#N)=C/c2cccc(O)c2)nc2ccccc21 12.6%, COc1cc(/C=C(\C#N)c2ccccn2)ccc1OCc1ccccc1 4.85%, Cn1c(/C(C#N)=C/c2ccc(O)cc2)nc2ccccc21 9.77%, O=C(C1CCN(S(=O)(=O)c2cccnc2)CC1)N1CCN(c2cccc(Cl)c2)CC1 3.44%, Cc1ccc2c(NC(=O)C3CC3)c(C)ccc2n1 13.3%, O=C(CCNC(=O)N1CC(=O)Nc2ccccc21)NCc1cccc(Cl)c1 8.76%, CCC(Sc1ccccc1C(=O)O)C(=O)O (stereo not drawn) 1.42%, O=C(O)c1ccccc1SSc1ccccc1C(=O)O 1.77%, CCOC(=O)C1CCN(C(=O)COc2cccc(C)c2)CC1 4.64%, CCCCn1c(N)c(N(CC(C)C)C(=O)CSc2n[nH]c(-c3ccc(C)cc3)n2)c(=O)[nH]c1=O 13%, CCOC(=O)c1sc(NC(=O)c2cc3ccccc3o2)nc1C -6.17%, CCC(=O)Nc1ccc(N2CCCCC2)c(C(=O)Nc2ccccc2C)c1 0.82%, Cc1ccccc1C(=O)Nc1ccccc1N1CCCCC1 -0.09%, CCCCOC(=O)Nc1ccc(C(=O)OC)cc1 6.13%, Cc1ccc(NC(N)=S)cc1 8.99%, CCCCOC(=O)Nc1ccc(C(N)=O)cc1 12.3%, Cc1ccc(NC(=S)c2ccc(N(C)C)cc2)cc1 -10.2%, CCOC(=O)c1c(C)c(C(=O)Nc2ccc3c(c2)OCCO3)c(C)n1CC 0.47%, CCOC(=O)c1c(C)c(C(=O)Nc2ccccc2)c(C)n1CC 10.4%, COC(=O)C1=CN(Cc2ccccc2)C=C(C(=O)OC)C1c1ccc(OC)c(OC)c1 7.64%, Cc1ccc(N(C(=O)CNC(=O)c2ccco2)C(C(=O)NC2CCCCC2)c2ccncc2)c(C)c1 (stereo not drawn) 23.9%, COC(=O)c1c(-c2ccc(F)cc2)csc1NC(=O)C1CCCO1 (stereo not drawn) 12%, COc1ccc(-c2cc(=O)oc3cc(O)ccc23)cc1 7.73%, COc1ccc(-c2cc(=O)oc3c(C)c(O)ccc23)cc1 6.62%, O=C(Nc1cccc2cccnc12)c1ccccc1Cl 1.03%, COc1ccc(N2CSC3=C(C#N)C(c4cc(OC)c(OC)cc4OC)CC(=O)N3C2)c(OC)c1 (stereo not drawn) 61.9%, COc1cc(C2CC(=O)N3CN(c4ccccc4C)CSC3=C2C#N)cc(OC)c1OC (stereo not drawn) -11.8%, CCc1ccccc1N1CSC2=C(C#N)C(c3cc(OC)c(OC)cc3OC)CC(=O)N2C1 (stereo not drawn) 16.6%, COc1ccc(C2CC(=O)N3CN(c4ccc(C)c(Cl)c4)CSC3=C2C#N)cc1OC (stereo not drawn) 36.9% and 28.8%, COc1ccc(OC)c(C2CC(=O)N3CN(c4cccc(Cl)c4C)CSC3=C2C#N)c1 (stereo not drawn) 45.4%, COc1ccc(N2CSC3=C(C#N)C(c4cc(OC)ccc4OC)CC(=O)N3C2)c(OC)c1 (stereo not drawn) 34.1%, CC(C)C[C@H](NC(=O)c1nc[nH]c1C(=O)NCc1ccc(CNC(=O)OC(C)(C)C)cc1)C(=O)OC(C)(C)C 1.84%, CCOc1cc2[nH]c(=O)n(Cc3ccccc3)c(=O)c2cc1OCC 3.82%, Cc1cc(C)c(C#N)c(N)n1 20.5%, COc1ccc(S(=O)(=O)N(CCc2ccccc2)CC(=O)NCCCO)cc1 6.27%, CN(C)S(=O)(=O)c1ccc(C(=O)Nc2ccn(C)n2)cc1 4.29%, CS(=O)(=O)N(CC(=O)N1CCC(C(N)=O)CC1)Cc1ccc(Cl)c(Cl)c1 6.63%, COc1ccccc1Nc1nc(N)nc(CN2CCN(Cc3ccc4c(c3)OCO4)CC2)n1 11.3%, CC(SCC(=O)NC12CC3CC(CC(C3)C1)C2)C(=O)O (stereo not drawn) 9.37%, Cc1ccc(-c2cc(C(F)(F)F)n3ncc(C(=O)N4CCN(C)CC4)c3n2)cc1 -2.21%, CC(/C=C1\SC(=S)N(C(C(=O)O)C(C)C)C1=O)=C\c1ccccc1 (stereo not drawn) 15.2%, O=C(O)CC(C(=O)O)N1C(=O)/C(=C/C=C/c2ccco2)SC1=S (stereo not drawn) 53.1%, O=C(O)C(Cc1ccccc1)N1C(=O)/C(=C/c2ccccc2)SC1=S (stereo not drawn) 16%, CC(=C\c1ccccc1)/C=C1/SC(=S)N(C(C(=O)O)C(C)C)C1=O (stereo not drawn) 18.4%, CCc1ccc2c(CN3CCOCC3)cc(=O)oc2c1 3.81%, COc1ccc(NC(=O)c2cc(-c3ccccc3)on2)cc1OC 6.07%, Cn1c(Oc2ccc(Cl)c3cccnc23)nc2c1c(=O)n(Cc1ccccc1Cl)c(=O)n2C 5.38%, CCCC(C(=O)NC1CCCC1)N(CCN(CC)CC)C(=O)c1snc(C(N)=O)c1N (stereo not drawn) 7.08%, CC1CCCN(S(=O)(=O)c2ccc(NC(=O)CNC3CCCC3)cc2)C1 (stereo not drawn) 4.39%, CCS(=O)(=O)c1ncc(Cl)c(C(=O)Nc2ccc(C)cc2)n1 7.02%, CCc1noc(C)c1C(=O)Nc1ccc(S(=O)(=O)N2CCCC(C)C2)cc1 (stereo not drawn) 10%, CC1CCN(S(=O)(=O)c2ccc(NC(=O)c3ccncc3)cc2)CC1 7.49%, CCC1CCCCN1S(=O)(=O)c1ccc(NC(=O)c2cccnc2)cc1 (stereo not drawn) 16.2%, CCC1CCCCN1S(=O)(=O)c1ccc(NC(=O)c2ccncc2)cc1 (stereo not drawn) -1.25%, Cc1ccc(S(=O)(=O)n2nccc2-c2c(-c3ccc(Cl)cc3)noc2C)cc1 6.88%, O=C(O)c1ccc(NC(CSCc2ccc(F)cc2)C(=O)O)c([N+](=O)[O-])c1 (stereo not drawn) -4.05%, O=C(c1cc2ccccc2o1)N1CCC(N2CCC(C(=O)N3CCCC3)CC2)CC1 5.34%, COc1ccc(/C=C2\SC(=S)N(NS(=O)(=O)c3ccccc3)C2=O)c(OC)c1 11.9%, O=S(=O)(NCC1CCCO1)c1ccc(Cl)cc1 (stereo not drawn) 1.99%, O=C(c1cc([N+](=O)[O-])ccc1N1CCCC1)N1CCCCC1 1.67%, Cc1cc(-n2c(C)cc(C(=O)CN3C(=O)NC4(CCCCCC4)C3=O)c2C)no1 -2.03%, Oc1c(C=Nc2ccccc2)sc2ccccc12 21.4%, CC1(C)CC(=O)C(C=Nc2ccccc2)=C(O)C1 -6.01%, COc1ccc(N=CC2=C(O)CCCC2=O)cc1 18.6%, CC1(C)CC(=O)C(C=Nc2ccc(N)cc2)=C(O)C1 28.8%, O=C1CCCC(O)=C1C=Nc1cccc(C(F)(F)F)c1 2.45%, O=C1CC(c2ccccc2)CC(O)=C1C=Nc1ccc(O)cc1 (stereo not drawn) 30.3%, CCOC(=O)c1cnc(-n2nc(C)cc2C)nc1NCc1ccc2c(c1)OCO2 17.1%, Cc1ccc(C)c(NC(=O)c2cc(-c3ccccc3O)n[nH]2)c1 3.34%, O=C(NC1CCCC1)C1CCN(C(=O)NCc2ccccc2)CC1 8.69%, CC(=O)c1cc2c(cc1N(C(=O)c1ccco1)C(C(=O)NC1CCCC1)c1ccccc1F)OCO2 (stereo not drawn) 1.47%, C/C(=N\NC(=O)c1cc(C)[nH]n1)c1ccc(-c2ccccc2)cc1 5.47%, CC(C(=O)NC1CCCCC1)N1C(=O)C2C3C=CC(C3)C2C1=O (stereo not drawn) 3.95%, N#CC(C#N)=C1C=CC=CN1/C(=C\c1ccco1)C(=O)c1ccc(-c2ccccc2)cc1 28.2%, N#CC(C#N)=C1C=CC=CN1/C(=C\c1ccccc1)C(=O)c1cccs1 4.44%, COCCN(CCOC)S(=O)(=O)c1ccc(C(=O)NC2CCN(Cc3ccccc3)CC2)cc1 4.79%, CCOC(=O)N1CCN(Cc2cccs2)CC1 5.2%, O=C(O)[C@H](O)[C@@H](O)C(=O)O 3.59%, O=C(O)[C@@H](O)[C@H](O)C(=O)O 16.5%, Cc1c(O)ccc2c(=O)c(-c3nncn3-c3ccccc3)coc12 2.48%, COC(=O)c1ccc(-c2nc(O)c3cnccn23)cc1 4.33%, CSc1ccc(-c2nc(O)c3cnccn23)cc1 27.6%, O=C(NNC(=O)c1ccc(O)cc1O)c1ccc(-c2ccccc2)cc1 3.4%, CC1CCCN(C(=S)Nc2ccc(Nc3ccccc3)cc2)C1 (stereo not drawn) 14.1%, OCC1CCCN(C(=S)Nc2ccc(Oc3ccccc3)cc2)C1 (stereo not drawn) 5.94%, CN1CCN(c2nc3c(c(=O)n(C)c(=O)n3C)n2Cc2ccc(Cl)cc2)CC1 3.78%, CC(C)Sc1nc2c(c(=O)n(C)c(=O)n2C)n1Cc1ccc(Cl)cc1 3.02%
